Screens deposited in PubChem by The Scripps Research Institute Molecular Screening Center.
hgDAF-12 ag: H. glycines DAF-12 receptor agonists, primary screen, cell-based, luminescence, HEK293, GAL4 fusion, UAS-luciferase; HEK293 GAL4-hgDAF12 UAS-luciferase reporter, agonist luminescence; normalized to butyrate control; Nuclear hormone receptor DAF-12 (Heterodera glycines), GAL4 fusion; 370,000 tested, 1.8% active; activation, % at 6.8 µM;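 active = activation above a cutoff set at the mean of all screened compounds plus 3 SD, cut at about 10% in these data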;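 also: 0% = DMSO wells and 100% = sodium butyrate wells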
ssDAF12 agonist: S. stercoralis DAF-12 nuclear receptor activators, primary screen, cell-based, luminescence, HEK293, GRIP1 co-expression, lit1-tk-luc. Nuclear hormone receptor DAF-12 (Strongyloides stercoralis). HEK293 ssDAF-12/GRIP1 lit1-tk-luc reporter; % of 3 µM dafachronic acid response. activation, % at 6.8 µM. 370,000 tested, 1% active;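 active = activation above the mean over all tested compounds plus 3 SD, cut at about 0.9% in these data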;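 also: 0% = DMSO-only wells and 100% = 3 µM delta7-dafachronic acid wells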
DAX1 inh-1: DAX1 (NR0B1) inhibitors, primary screen, cell-based, HEK293, Gal4-DAX1, luciferase luminescence; AID 504766, 2011; Nuclear receptor subfamily 0 group B member 1 (Homo sapiens), P51843; HEK293 Gal4-DAX1 luciferase reporter; 340,000 tested, 0.99% active; inhibition, % at 6.75 µM;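 active = inhibition above the mean over all tested compounds plus 3 SD, cut at about 4.2% in these data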;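 also: 0% = DAX1-transfected cells with DMSO and 100% = empty-vector control cells with DMSO; inhibition shows as a rise in luminescence from relieved DAX1 repression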
DAX1 inh-2: DAX1 (NR0B1) inhibitors on StAR promoter, primary screen, cell-based, luminescence, SF-1 (NR5A1), full-length DAX-1; inhibition, % at 6.8 µM; HEK293T StAR-luciferase reporter, SF-1/DAX-1 repression relief; 370,000 tested, 1.1% active;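 active = inhibition above the mean over all tested compounds plus 3 SD, cut at about 3.6% in these data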;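 also: 0% = DAX-1 cells with DMSO and 100% = cells lacking DAX-1 with DMSO; higher inhibition means more luminescence from relief of DAX-1 repression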
hcDAF-12 act: H. contortus DAF-12 nuclear receptor activators, primary screen, cell-based, luminescence, HEK293, lit1-tk-luc reporter | 370,000 tested, 1.4% active | activation, % at 6.8 µM | HEK293 hcDAF-12 lit1-tk-luc reporter; 0% DMSO, 100% Δ7-dafachronic acid | AID 652067, 2013;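 active = activation above the mean of all tested compounds plus 3 SD, cut at about 5.5% in these data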;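 also: 100% = response to 3 µM Δ7-dafachronic acid high control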
DAX1 conf: DAX1 (NR0B1) inhibitors relieving SF-1 repression, confirmation, cell-based, luminescence, HEK293T, full-length DAX-1, SF-1 activated StAR promoter. HEK293T StAR-promoter luciferase reporter, SF-1/DAX-1 repression. AID 652134, 2013. shares compounds with DAX1 inh-2. 2,400 tested, 87% active. inhibition, % at 6.8 µM;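 active = inhibition above the average of every tested compound plus 3 SD, cut at about 3.8% in these data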;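 also: 0% = DAX-1 cells with DMSO and 100% = no DAX-1 control cells with DMSO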
Target sequence (P51843 whole entry, looked up): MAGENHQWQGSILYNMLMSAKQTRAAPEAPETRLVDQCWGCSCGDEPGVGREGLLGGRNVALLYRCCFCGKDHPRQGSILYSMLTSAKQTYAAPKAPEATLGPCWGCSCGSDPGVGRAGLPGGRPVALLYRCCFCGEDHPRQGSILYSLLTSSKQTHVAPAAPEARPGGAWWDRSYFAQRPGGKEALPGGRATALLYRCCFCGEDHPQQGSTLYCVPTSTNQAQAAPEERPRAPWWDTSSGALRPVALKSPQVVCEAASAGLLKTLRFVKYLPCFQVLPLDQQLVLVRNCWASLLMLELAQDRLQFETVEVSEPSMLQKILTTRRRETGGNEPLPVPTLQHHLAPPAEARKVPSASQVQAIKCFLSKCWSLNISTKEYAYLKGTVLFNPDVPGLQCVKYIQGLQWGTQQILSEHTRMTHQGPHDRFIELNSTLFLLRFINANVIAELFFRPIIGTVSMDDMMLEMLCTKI
SF1 AF2mut Luc: StAR reporter signal changes without DAX1, counter-screen for DAX1 inhibitor project, cell-based, luminescence, AF-2 mutant SF-1, transactivation | shares compounds with DAX1 inh-2 | HEK293 StAR-luciferase, SF-1 AF2 mutant | inhibition, % at 6.8 µM | 2,400 tested, 78% active | AID 652136, 2013;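 active = inhibition above the mean of all tested compounds plus 3 SD, cut at about 3% in these data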;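 also: 0% = DAX-1 transfected cells with DMSO and 100% = cells without DAX-1 with DMSO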
* marks the source's active call; other numbers are inactive results; x = no result given. Shown are actives, neighbours in structure and some others; about 4.1% of the full set was active somewhere.

SMILES	hgDAF-12 ag	ssDAF12 agonist	DAX1 inh-1	DAX1 inh-2	hcDAF-12 act	DAX1 conf	SF1 AF2mut Luc
O=C(NCc1ccccn1)c1cccc(S(=O)(=O)N2CCCCC2)c1	4	-1	0	4.7*	1	2	2
O=C(Nc1nc2ncccn2c1-c1ccccc1)c1ccc(F)cc1	-1	-1	x	-1	-1	x	x
O=C(COc1ccc(Cl)cc1Br)NC(=O)NC1CCCC1	13*	-1	3	8.0*	1	7.9*	5.3*
O=C(Nc1cccc(C(=O)O)c1)Nc1ccc2c(c1)OCO2	4	-1	-5	6.8*	4	6.3*	5.5*
O=C(Nc1nccs1)c1ccc(N2CCOCC2)c([N+](=O)[O-])c1	9	0	3	7.0*	3	8.4*	5.4*
COc1ccc(N2CCN(CCNS(=O)(=O)c3c(C(C)C)cc(C(C)C)cc3C(C)C)CC2)cc1	-2	-1	x	-3	-4	x	x
O=C(NCCN1CCC(Cc2ccccc2)CC1)C1CCCN(S(=O)(=O)c2ccccc2[N+](=O)[O-])C1 (configuration not stated)	-6	-2	x	-2	-4	x	x
Brc1ccccc1-c1nc2c3ccccc3ncn2n1	11*	0	2	4.6*	6.0*	9.0*	6.4*
O=C(NNC(=O)c1ccccc1O)c1cc2ccccc2o1	5	1.1*	2	5.6*	5	3.8*	4.0*
CSc1nsc(/C=C/Nc2ccc(C)c(C)c2)c1C#N	2	0	2	0	4	x	x
CCN(c1ccccc1C)S(=O)(=O)c1nnc(NC(=O)c2ccco2)s1	-1	-1	1	4.8*	-2	0	0
CCOc1ccc(NS(=O)(=O)c2ccc(C(=O)NCC(c3ccc(OC)cc3)N3CCCC3)cc2)cc1 (configuration not stated)	0	0	1	7.5*	0	7.0*	4.9*
CCOC(=O)[C@]12CCCC=C1N(Cc1ccc3c(c1)OCO3)C(=O)[C@H](CC(=O)NCc1cccc3ccccc13)C2	3	-1	x	6.2*	-1	0	2
c1ccc(CNc2nc3ccccc3[nH]2)cc1	5	-1	1	2	1	x	x
COc1ccc(O)c(C(=O)CC(=O)c2ccncc2)c1	12*	-1	2	4.7*	1	5.7*	3.6*
COC(=O)c1ccccc1NC(=O)c1c(Br)cnn1C	2	-1	1	0	1	x	x
O=C(NC1CCCCC1)c1cc(-c2ccc(F)cc2)on1	1	0	0	0	4	x	x
O=C(c1nc2ncccn2n1)N1CCN(c2ccc(F)cc2)CC1	-1	-1	2	0	0	x	x
